A selection: hits, their analogues and other compounds. The true share with any hit is near 3.9%.
Tb PFK inh – qHTS Assay to Find Inhibitors of T. brucei phosphofructokinase; ATP-dependent 6-phosphofructokinase (Trypanosoma brucei brucei), O15648; T. brucei PFK, ADP-Glo luminescence; Potency, µM (series often up to 57.5 µM), hits mostly inhibitors; actives 0.17% (n = 330,000); further: nearly all actives have a fitted effect of over 60% in size
Target sequence (O15648 whole entry, looked up): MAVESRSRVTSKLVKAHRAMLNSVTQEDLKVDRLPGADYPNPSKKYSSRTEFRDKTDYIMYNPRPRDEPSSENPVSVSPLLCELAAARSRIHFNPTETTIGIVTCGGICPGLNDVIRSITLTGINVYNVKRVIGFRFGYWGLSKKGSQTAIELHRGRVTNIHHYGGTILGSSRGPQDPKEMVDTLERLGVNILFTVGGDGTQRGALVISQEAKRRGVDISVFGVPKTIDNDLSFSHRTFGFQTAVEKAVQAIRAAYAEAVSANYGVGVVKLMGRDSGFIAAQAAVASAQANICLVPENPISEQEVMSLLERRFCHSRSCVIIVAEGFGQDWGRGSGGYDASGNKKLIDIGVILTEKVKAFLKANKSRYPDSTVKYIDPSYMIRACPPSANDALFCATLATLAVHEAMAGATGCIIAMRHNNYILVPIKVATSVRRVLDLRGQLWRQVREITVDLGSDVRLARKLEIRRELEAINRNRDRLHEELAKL
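ADP-Glo luminescence quantified ADP after 45 min at room temperature, with 1.25 nM T. brucei PFK, 0.1 mM ATP and 0.5 mM fructose-6-phosphate in pH 8.0 TEA buffer. qHTS titrations up to 57 µM; curves classified by quality.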
VDR inhibitor – Inhibitors of the vitamin D receptor (VDR): qHTS. Vitamin D3 receptor (Homo sapiens), P11473. VDR-SRC2-3 peptide fluorescence polarization, 2 h. Potency, µM, usual class: inhibitors. actives 0.93% (n = 400,000). AID 504847, 2011
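Fluorescence polarization assay measuring small-molecule disruption of VDR binding to the coregulator peptide SRC2-3. Compounds were pin-transferred (23 nl) into the reagent mix and incubated 2 h at room temperature before reading.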
BRCA1 expr act – qHTS Assay to Identify Small Molecule Activators of BRCA1 Expression; MCF7-BRCA1-FFLuc reporter, luminescence, 48 h; response scale: scaled: vehicle 0%, 10 µM genistein 100%; Potency, µM (series often up to 46.1 µM), usual class: activators; actives 1.1% (n = 380,000); AID 624202, 2012; further: nearly all actives have a fitted effect of over 80% in size
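Luminescence from a BRCA1-driven firefly luciferase in MCF7 cells was read after 48 h compound exposure at 37 C. Data normalized against DMSO and a 10microM genistein activation control, then curve-fitted across the titration.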
PLK1 PBD inh – qHTS for Inhibitors of PLK1-PDB (polo-like kinase 1 - polo-box domain): Primary Screen. Serine/threonine-protein kinase PLK1 (Homo sapiens), P53350. AID 720504, 2013. Plk1 PBD binding of FITC phosphopeptide, fluorescence polarization. Potency, µM, hits mostly inhibitors. actives 2.8% (n = 360,000); further: series mostly up to about 57 µM; nearly all actives have a fitted effect of over 65% in size
Of the large screens only hits and unclear results are named; the others gave an inactive call; ! = not confirmed by another sample. The call rests on the fitted dose curve; in most records, active means well fitted curve in the direction sought with a large enough effect; inconclusive means small, poorly fitted or top-dose-only effect, or another doubt; inactive means no such curve, though single readings can be large; an effect the other way counts as inactive or inconclusive.

COc1ccc(/C=C/C(=O)Nc2sc3c(c2C(N)=O)CCC(C)C3)cc1OC (centres undefined)	none (no result: Tb PFK inh, PLK1 PBD inh)
Cc1cc(SCC(=O)N(CC(C)C)c2c(N)n(CC(C)C)c(=O)[nH]c2=O)nc2ccccc12	VDR inhibitor inconclusive, PLK1 PBD inh 13.4µM
CC(C)(C)OC(=O)N1C2C=CC1C1=COCCN1C2=O (centres undefined)	none (no result: Tb PFK inh, BRCA1 expr act, PLK1 PBD inh)
O=C(Nc1ccc(Cl)cc1C(=O)O)c1ccc2c(c1)C(=O)N(Cc1ccco1)C2=O	VDR inhibitor inconclusive, PLK1 PBD inh 26.7µM
CSc1ccc(/C=N/n2c(C)nnc2C)cc1	none
O=C(CCNC(=O)C1CCN(S(=O)(=O)c2ccc(F)cc2)CC1)NCc1ccc(Cl)cc1	none
CCOC(=O)c1c(-c2ccc(OC)cc2)csc1NC(=O)CCN1C(=O)c2ccccc2C1=O	PLK1 PBD inh 10.6µM
COc1cc2nc(SCC(=O)Nc3cccc(C)c3)n3nc(CCn4c(C)nc5ccccc54)nc3c2cc1OC	none (no result: Tb PFK inh, BRCA1 expr act, PLK1 PBD inh)
CC(C)CN1C(=O)c2ccc(C(=O)Nc3ccccc3C(=O)O)cc2C1=O	VDR inhibitor inconclusive, PLK1 PBD inh 23.8µM
O=C(CSc1nc(N2CCCCC2)nc(N2CCCCC2)n1)c1ccccc1	PLK1 PBD inh 29.9µM
CC(=O)[C@@H]1[C@@H]2C(=O)N(Cc3ccccc3)C(=O)[C@@H]2C2c3ccccc3C=CN21 (some centres undefined)	PLK1 PBD inh 18.9µM
CCOC(=O)Cc1nnc(NC(=O)C(CC)Sc2nncn2C)s1 (centres undefined)	none
CN(C)C(=S)N=c1ssc(=S)n1Cc1ccccc1	VDR inhibitor 40µM, PLK1 PBD inh inconclusive (no result: Tb PFK inh)
S=C(SSC(=S)N1CCOCC1)N1CCOCC1	PLK1 PBD inh 1.5µM (no result: Tb PFK inh, VDR inhibitor)
Cc1cc(C(=O)OCC(=O)Nc2cccc(S(=O)(=O)N3CCOCC3)c2)c(C)o1	PLK1 PBD inh 26.7µM
COc1cc(NC(=O)Cn2c(=O)cc(C)c3c(C)nn(-c4ccc(C)cc4)c32)cc(OC)c1	none (no result: Tb PFK inh, BRCA1 expr act, PLK1 PBD inh)
COc1cc(OC)cc(-c2noc(-c3csc([C@@H]4C[C@H](O)[C@@H](CO)O4)n3)n2)c1	BRCA1 expr act 10µM (no result: Tb PFK inh, VDR inhibitor)
COc1ccc(NC(=O)c2cc([N+](=O)[O-])ccc2NC(=O)CNCc2ccccn2)c(OC)c1	VDR inhibitor 31.6µM, PLK1 PBD inh inconclusive
COc1cccc2c1C(=O)c1c(O)c3c(c(O)c1C2=O)CC(O)(C(C)=O)CC3OC1CC(O)C(O)C(C)O1 (centres undefined)	PLK1 PBD inh 9.47µM (no result: Tb PFK inh)
C#CC[N+](C)(C)CCCCCCCCC	PLK1 PBD inh 38µM
COCCNC(=O)C1(C)CCN(C(=O)/C=C/c2ccccc2)C1 (centres undefined)	none (no result: Tb PFK inh, VDR inhibitor)
COc1ccc(-c2cc3ccc(O)cc3oc2=O)cc1	BRCA1 expr act inconclusive
CC(=O)N1CCN(C(=S)c2ccc(Cl)cc2)CC1	PLK1 PBD inh 21.2µM
O=C(NCc1ccc(F)cc1)c1c2c(nc3ccccc13)CCC2	BRCA1 expr act 14.1µM, PLK1 PBD inh 23.8µM
C/C(=C\C(=O)O)C(=O)Nc1nccs1	none
O=C(OCc1cccc(F)c1)c1ccc2c(c1)-c1ccccc1C2=O	BRCA1 expr act 11µM
Cc1cc2nc3c(=O)n(CCc4ccccc4)c(=O)[nH]c3nc2cc1N	PLK1 PBD inh 2.7µM
COc1ccc(CCNC(=O)CCCCn2c(=O)c3ccccc3n(Cc3cccc(C)c3)c2=O)cc1OC	none (no result: Tb PFK inh, PLK1 PBD inh)
CCCCOC(=O)c1sc2nc(N3CCOCC3)c3c(c2c1N)CC(C)(C)OC3	none
CCNC(=O)C[C@@H]1CC[C@H]2[C@@H](COC[C@H](O)CN2C(=O)C2CC2)O1	none (no result: Tb PFK inh, VDR inhibitor, BRCA1 expr act)
O=C(O)c1ccc2[nH]c3c(c2c1)CSCC3	Tb PFK inh inconclusive, VDR inhibitor 45µM, PLK1 PBD inh inconclusive
Cc1ccc(C)c(C(=O)NCCN(C)C)c1	none
COC(=O)c1c(-c2cccnc2)csc1NC(=O)c1cc(C)on1	VDR inhibitor 79.4µM, BRCA1 expr act inconclusive, PLK1 PBD inh 6.7µM
Cc1cccc(OCCCCCNCCO)c1	none
O=C(Nc1cccnc1Cl)c1cccc(F)c1	none (no result: VDR inhibitor, BRCA1 expr act, PLK1 PBD inh)
CC(=O)c1ccc(NC(=O)Nc2nnc(N3CCCC(C)C3)s2)cc1 (centres undefined)	none (no result: Tb PFK inh, BRCA1 expr act, PLK1 PBD inh)
COc1ccc(N2CC(NC(=O)COc3ccc(F)cc3)CC2=O)cc1OC (centres undefined)	none (no result: Tb PFK inh, BRCA1 expr act, PLK1 PBD inh)
Cc1ccccc1N1CCN(C(=S)c2ccc(-c3cccc([N+](=O)[O-])c3)o2)CC1	Tb PFK inh inconclusive, PLK1 PBD inh inconclusive
Cc1ccc2c(cnn2C(=O)CCCC(=O)NC(C)c2ccccc2)c1 (centres undefined)	BRCA1 expr act 2.51µM
O=C(/C=C/[C@H]1O[C@@H](n2ccc(=O)[nH]c2=O)[C@H](O)[C@@H]1O)NC(c1ccccc1)c1ccccc1	none (no result: Tb PFK inh, VDR inhibitor)
CNC(=O)/C=C1\NC(C)(C)Cc2c1ccc1ccccc21	VDR inhibitor 79.4µM
O=C(CSc1nnc(COc2ccccc2)o1)NCCc1ccccc1	VDR inhibitor inconclusive, PLK1 PBD inh 2.67µM
CCOc1ccc(-n2c(N)c(C(=O)NCc3ccco3)sc2=S)cc1	VDR inhibitor inconclusive, PLK1 PBD inh 21.2µM
O=[N+]([O-])c1ccccc1NCCNc1ncc(C(F)(F)F)cc1Cl	none
C=CCC(O)c1ccccc1 (centres undefined)	none (no result: Tb PFK inh, BRCA1 expr act, PLK1 PBD inh)
Cc1nc(Nc2ccc(Cl)cc2)c2oc3ccccc3c2n1	VDR inhibitor inconclusive, PLK1 PBD inh 27µM
Cc1c(Cl)ccc2c(C(=O)O)cc(-c3ccccc3)nc12	PLK1 PBD inh 24µM
O=S(=O)(Nc1ccc(C(F)(F)F)cc1)c1cnc[nH]1	PLK1 PBD inh 30µM
O=C(Nc1ccc2nc([C@@H]3O[C@H](CO)[C@@H](O)[C@H](O)[C@H]3O)[nH]c2c1)NC(c1ccccc1)c1ccccc1	none (no result: Tb PFK inh, VDR inhibitor)
O=[N+]([O-])c1ccccc1-c1ccc(C(=S)N2CCN(c3ccccc3)CC2)o1	VDR inhibitor 79µM, PLK1 PBD inh 24µM
Cc1ccc(N2CCN(C(=S)c3ccc(-c4ccccc4[N+](=O)[O-])o3)CC2)cc1	VDR inhibitor inconclusive, PLK1 PBD inh 9.5µM
NC(=O)C1CCN(C(=O)CSc2nc3ccccc3s2)CC1	PLK1 PBD inh inconclusive
O=C(c1cnc2c(c1)COc1ccccc1-2)c1ccccc1O	BRCA1 expr act inconclusive (no result: Tb PFK inh, PLK1 PBD inh)
COc1ccc(-c2cc(NC=O)c3ncc(-c4ccc(OC)c(OC)c4)n3c2)cc1	none (no result: Tb PFK inh, VDR inhibitor)
Cc1ccc(S(=O)(=O)c2c(N)n(CCCO)c3nc4ccccc4nc23)cc1	none
COc1ccc(CC(=O)NCC(c2ccc(N(C)C)cc2)N2CCOCC2)cc1 (centres undefined)	none (no result: Tb PFK inh, BRCA1 expr act, PLK1 PBD inh)
O=C(O)C1CCN(C(=O)CSc2nc3ccccc3s2)CC1	VDR inhibitor inconclusive, PLK1 PBD inh 23.8µM
CCOc1ccc(S(=O)(=O)N/N=C(\C)c2ccc(OC)cc2OC)cc1	VDR inhibitor inconclusive, PLK1 PBD inh 15µM
COc1ccc(-c2noc(-c3csc([C@@H]4C[C@H](O)[C@@H](CO)O4)n3)n2)cc1OC	BRCA1 expr act 14.1µM (no result: Tb PFK inh, VDR inhibitor)
Cc1cc(N2CCN(C(C(=O)NC3CCCC3)c3ccc(-c4ccccc4)cc3)CC2)c2ccccc2n1 (centres undefined)	none (no result: Tb PFK inh, VDR inhibitor, BRCA1 expr act)
Cn1c(=O)c2c(-c3ccccc3Br)n(C(C)(C)C)cc2n(C)c1=O	none (no result: Tb PFK inh, PLK1 PBD inh)
O=C(/C=C/c1ccncc1)c1ccc(NC(=O)c2ccccc2F)cc1	Tb PFK inh inconclusive, VDR inhibitor 31.6µM
CCOC(=O)c1sc(NC(=O)c2ccc(OC)cc2)nc1C	none
